High-throughput results: PubChem BioAssay, several laboratories
CYP2C19 inhib: blocks human cytochrome P450 2C19 | inhibition, % at 5 µM | AID 778 | P33261 | 96,000 compounds, 21% hits | CYP2C19 Supersomes, luciferin-H EGE luminescence, 30 min;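 active means CYP2C19 inhibition above a set limit at 5 µM in the primary screen, cut at about 50% in these data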;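 further: plate controls were negative control wells for no effect and 2.5 mM tranylcypromine positive control for full effect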
Target sequence (P33261 whole entry, looked up): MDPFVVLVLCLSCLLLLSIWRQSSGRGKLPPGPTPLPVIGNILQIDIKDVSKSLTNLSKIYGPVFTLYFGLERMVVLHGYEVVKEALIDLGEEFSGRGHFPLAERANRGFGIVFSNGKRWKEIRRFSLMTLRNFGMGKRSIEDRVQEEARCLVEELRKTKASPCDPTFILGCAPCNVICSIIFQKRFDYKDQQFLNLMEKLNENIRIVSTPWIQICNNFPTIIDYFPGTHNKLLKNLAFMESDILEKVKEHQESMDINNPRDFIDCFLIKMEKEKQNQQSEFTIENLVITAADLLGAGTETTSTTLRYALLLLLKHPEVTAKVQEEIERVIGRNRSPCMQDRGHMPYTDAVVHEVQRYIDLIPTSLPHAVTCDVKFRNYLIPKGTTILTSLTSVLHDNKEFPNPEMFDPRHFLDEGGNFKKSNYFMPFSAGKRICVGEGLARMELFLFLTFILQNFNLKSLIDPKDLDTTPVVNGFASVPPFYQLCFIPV
cytoskel mod: cytoskeleton assembly modification; HUVEC TNFa F-actin phalloidin imaging, high content; inhibition, % at 2 µM; 91,000 compounds, 0.18% hits;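 active means inhibition above the batch mean plus 3 SD and confirmed as a hit by visual image inspection, cut at about 30% in these data, passing the limit was not always enough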
CYP2C9 act: activators of human CYP2C9. P11712. recombinant CYP2C9, luciferin-H conversion, luminescence; hits give high values; factor 1 = untreated enzyme, 0 = blocked. activation factor at 5 µM. 96,000 compounds, 1.4% hits;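 active means activation factor of 2 or more for CYP2C9 at a 5 µM dose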;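 further: 0 = sulfaphenazole-blocked wells and 1 = vehicle-only wells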
E-sel TNF inh: blocks E-selectin expression induced by TNF alpha. HUVEC TNFa-induced E-selectin immunofluorescence, high content. inhibition, % at 2 µM. 120,000 compounds, 0.71% hits. AID 1246;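 active means inhibition above the batch mean plus 3 SD, and confirmed as a hit on visual image review, cut at about 43% in these data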;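 further: 0% = TNF-stimulated DMSO wells and 100% = unstimulated control wells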
CYP2C9 inhib: human CYP2C9 inhibition; inhibition, % at 5 µM; CYP2C9 Supersomes, luciferin-H conversion, luminescence; 96,000 compounds, 20% hits; P11712;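 active means blocking of liver enzyme CYP2C9 beyond about 50% at 5 µM, limit read from the data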
CYP2C19 activ: increases human CYP2C19 enzyme activity. 96,000 tested, under 10 active. recombinant CYP2C19, luciferin-H EGE luminescence; hits give high values; 0 = fully inhibited enzyme, 1 = untreated enzyme. P33261. activation factor at 5 µM;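 active means activation factor of at least 2 at 5 µM in the primary screen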;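 further: 0 = wells with 2.5 mM tranylcypromine and 1 = vehicle-only wells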
Active calls of the source: *; . = no result given. The list is not random: actives were taken first. Their share in the collection is about 22%.

SMILES | CYP2C19 inhib | cytoskel mod | CYP2C9 act | E-sel TNF inh | CYP2C9 inhib | CYP2C19 activ
CCOP(=S)(OCC)c1ccc(N(C)C)cc1 | 14 | 1 | 0.6 | -6 | 38 | 0.9
Cc1c(/C=C2/CC3C4CC=C5CC(O)CCC5(C)C4CCC3(C)C2=O)cnn1C (stereo unspecified) | . | 7 | . | -46 | . | .
O=[N+]([O-])c1cc2c(cc1CNCCc1ccc3c(c1)OCO3)OCO2 | . | . | . | 11 | . | .
Cc1cccc(NC(=O)C(C)N2CC=C(c3ccccc3)CC2)c1 (stereo unspecified) | . | . | . | -64 | . | .
Cc1cc(C(=O)CS(=O)c2ccc(F)cc2)cc(C)c1OC(=O)N(C)C (stereo unspecified) | . | . | . | -7 | . | .
C=CCOC(=O)COc1cc(C)cc2oc(=O)c3c(c12)CCC3 | 84* | 14 | 0.4 | -18 | 58* | 0.2
COc1ccc(/C=C2\C(=O)NC(=O)N(CCC3=CCCCC3)C2=O)c(OC)c1 | . | . | . | -9 | . | .
C(=NC12CN3CN(CN(C3)C1)C2)c1cccs1 | -19 | 10 | 1.1 | 4 | -9 | 1.2
Cc1ccc(-n2c(-c3cccs3)nc3ccccc3c2=O)cc1 | 36 | -16 | 0.4 | -24 | 58* | 0.6
O=c1[nH]c(=O)n(Cc2ccc(F)cc2)c(O)c1C=NCCCn1ccnc1 | 33 | -11 | 0.1 | 19 | 86* | 0.7
COc1ccc(C2SCC(=O)Nc3c2c(=O)[nH]n3C2CCCCC2)cc1 (stereo unspecified) | -12 | 23 | 1.1 | . | -7 | 1.1
O=C1NC(=O)C(CCc2ccncc2)(C2CCCCC2)C(=O)N1 | 64* | -7 | 0.3 | . | 70* | 0.4
C=CCN1C(=O)NC(=O)/C(=C/c2cccn2C)C1=O | -3 | -19 | 0.7 | 17 | 26 | 1
CN(Cc1ccccc1)Cc1ccccc1OC(=O)N(C)C | 54* | 18 | 1.1 | . | -6 | 0.5
COc1ccc(CN2CCN(c3ccccc3)CC2)c(C)c1C | 83* | . | 1 | . | -3 | 0.2
CCCCCCn1c(O)c(C=NC2CCN(Cc3ccccc3)CC2)c(=O)[nH]c1=O | 26 | 11 | 0.3 | 7 | 73* | 0.7
O=C(COc1ccccc1)N1CCN(C2CCCC2)CC1 | 64* | -11 | 1 | . | 1 | 0.4
FC(F)(F)c1ccccc1CN1CCN(Cc2ccccc2)CC1 | 69* | 0 | 0.9 | 1 | 12 | 0.3
COP(=O)(OC)C1(O)C(=O)Nc2ccc(Br)cc21 (stereo unspecified) | . | . | . | 13 | . | .
O=c1[nH]c(=O)n(Cc2ccccc2Cl)c(O)c1C=Nc1ccc(F)cc1 | . | . | . | -57 | . | .
Cc1ccc2cccc(OC(=O)N(C)c3ccccc3)c2n1 | 90* | . | 0.7 | . | 28 | 0.1
NC12CN3CN(CN(C3)C1)C2 (tested in a mixture with another compound) | 5 | 16 | 2* | 7 | -97 | 1
CCC1(CC)C(=O)N(Cc2ccccc2)C(=O)N(Cc2ccccc2)C1=O | 14 | . | 0.8 | 0 | 18 | 0.9
CC(=NCc1ccco1)c1c(O)n(C)c(=O)n(C)c1=O | 36 | -24 | 0.8 | -8 | 18 | 0.6
COc1cc(OC)c(OC)cc1CNC(C)C(O)c1ccccc1 (stereo unspecified) | 67* | . | 1.2 | -19 | -16 | 0.3
SMILES | CYP2C19 inhib | cytoskel mod | CYP2C9 act | E-sel TNF inh | CYP2C9 inhib | CYP2C19 activ
CC(=O)Nc1ccc(OC(=O)c2ccccc2N)cc1 | -5 | 13 | 1.2 | -12 | -19 | 1
CC1=NN(c2ccccc2)C(=O)C1/C=C1\C(=O)NC(=O)N(c2ccc(C)c(C)c2)C1=O (stereo unspecified) | -15 | -2 | 0.3 | 19 | 68* | 1.1
Cn1cc(C(=O)c2ccccc2)c2ccccc21 | 23 | 5 | 2.9* | 4 | -192 | 0.8
O=c1[nH]c(O)c(C=NC2CCN(Cc3ccccc3)CC2)c(=O)[nH]1 | . | 24 | . | -4 | . | .
CN(C)C1(c2nnnn2-c2ccc(Cl)cc2)CCCCC1 | 93* | -6 | 0.6 | 16 | 43 | 0.1
Cc1cc(O)c(CN2CCN(c3ccccc3)CC2)cc1C | 38 | 3 | 0.8 | 19 | 20 | 0.6
O=c1[nH]c(=O)n(CCc2ccccc2)c(O)c1C=NCCCn1ccnc1 | 50* | -7 | 0.3 | 4 | 73* | 0.5
Cc1cc(OC(=O)c2ccco2)c2c3c(c(=O)oc2c1)CCC3 | -20 | 9 | 1.1 | -9 | -14 | 1.2
CN(C)C1(c2nnnn2CCOC(=O)Nc2ccc(Cl)cc2)CCCCC1 | 100* | 9 | 0.1 | 15 | 87* | 0
